Experimental data published in PubChem BioAssay (NCATS).
Where “and” joins values, the source holds several entries; their conditions need not be identical. Equal entries are not always repeated. Results filed as inconclusive are left out. Calls of active or inactive are those of the source. Calls come from the whole dose curve; as a rule, active = well fitted cell-killing curve with a large enough effect; inconclusive = small, poorly fitted or top-dose-only effect, or effect the other way; inactive = no such curve, though single readings can be large or run the other way.

Experiment: Viability qHTS for spleen associated tyrosine kinase inhibitor (SYKi) drug resistant MV4-11 cells (AID 1963824); note: nearly all actives have a fitted effect of over 35% in size
Conditions: SYKi-resistant MV4-11 viability, CellTiter-Glo, 72 h; series mostly up to 45 µM
Procedure, shortened: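 SYK-inhibitor-resistant MV4-11 AML cells were seeded at 500 per well onto compound and cultured 72 hours (37 °C, 5% CO2). CellTiter-Glo was then added, and after 10 min at room temperature, luminescence gave viability.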
Potency is the fitted concentration of half-maximal effect.

| SMILES | Potency |
| --- | --- |
| O=C(N[C@@H]1CCCc2c1cnn2-c1ccc(F)cc1F)c1ccccn1 | 14.6 µM (active) |
| CC(C)(C)n1nc(Cc2cccc([N+](=O)[O-])c2)c2c(N)ncnc21 | 5.17 µM (active) |
| CC1=CCC2C(C)(CO)CCCC2(CO)C1CO (configuration not stated) | 16.4 µM (active) |
| CCC(C)/C=C(C)/C=C/C1=CC2=C(Cl)C(=O)C(C)(OC(C)=O)C(=O)C2=CN1C(CCC(=O)O)C(=O)O (configuration not stated) | inactive |
| COc1cc(O)c2c(c1)C1(OC2=O)C(C)=CC(=O)C1O (configuration not stated) | 16.4 µM (active) |
| C=C1CCC2C(C)(C(=O)O)CCCC2(C)C1CC/C(C)=C\CO (configuration not stated) | inactive |
| COC(=O)N[C@H](C(=O)N1[C@@H]2CC[C@@H](C2)[C@H]1c1nc2ccc(-c3ccc4c(c3)C(F)(F)c3cc(-c5cnc([C@@H]6CCC7(CC7)N6C(=O)[C@@H](NC(=O)OC)C(C)C)[nH]5)ccc3-4)cc2[nH]1)C(C)C | 3.99 µM (active) |
| CC(=O)O[C@@H]1[C@@H](OC(=O)/C=C/c2ccccc2)[C@H](C)O[C@@H](O[C@H]2[C@@H]3C=CO[C@@H](O[C@@H]4O[C@H](CO)[C@@H](O)[C@H](O)[C@H]4O)[C@@H]3[C@@]3(CO)O[C@@H]23)[C@@H]1OC(C)=O | inactive |
| C=CC(=O)Nc1cccc(CN2C(=O)N(c3c(Cl)c(OC)cc(OC)c3Cl)Cc3cnc(NCCCCN(CC)CC)nc32)c1 | 3.66 µM (active) |
| CC(=O)[C@@H]1CC[C@]2(C(=O)O)CC[C@]3(C)C(CCC4[C@@]5(C)CC[C@H](O)C(C)(C)C5CC[C@]43C)C12 (some centres not stated) | 7.09 µM (active) |
| C=C(C(=O)O)[C@@H]1CC[C@@]2(C)CCC[C@@](C)(O)[C@@H]2C1 | inactive |
| Nc1nc2c(ncn2[C@@H]2O[C@H](CO)[C@@H](O)[C@H]2O)c(=O)[nH]1 | inactive |
| O=C(CCO[C@@H]1O[C@H](CO)[C@@H](O)[C@H](O)[C@H]1O)c1ccc(O)cc1 | inactive |
| COc1ccc(CN2CCN(C(=O)CCNC(=O)c3ccc(C(C)(C)C)cc3)CC2)cc1 | 9.2 µM (active) |
| CCCCCC1CC1CC1CC1CCCCCCCC(=O)O (configuration not stated) | inactive |
| CC[C@@H]1[C@H]2CCCCN3C(=O)C[C@H]([C@@H]4[C@H]1OC(=O)[C@H]4C)[C@@H]23 | inactive |

| SMILES | Potency |
| --- | --- |
| O=c1[nH]c2ccccc2n1CCCN1CCN(C(c2ccccc2)c2ccccc2)CC1 | 11.9 µM (active) |
| C[C@@H]1C(=O)O[C@H]2CC34[C@H]5C[C@@H](C(C)(C)C)C36[C@@H](OC(=O)[C@@H]6O)O[C@@]4(C(=O)O5)[C@]21O (some centres not stated) | inactive |
| CO/N=C(/C(=O)N[C@@H]1C(=O)N2C(C(=O)OCOC(=O)C(C)(C)C)=C(C)CS[C@H]12)c1csc(N)n1 | 23.7 µM (active) |
| O=c1[nH]c2ccccc2n1CCN1CCN(c2cccc(C(F)(F)F)c2)CC1 | 23.1 µM (active) |
| COc1ccc([C@@]2(O)c3c(ccc4c3OC(C)(CCC=C(C)C)C=C4)NC(=O)[C@@H]2OC)cc1 (some centres not stated) | inactive |
| Cc1cc(N)c2ccccc2[n+]1CCCCCCCCCC[n+]1c(C)cc(N)c2ccccc21 | 0.58 µM (active) |
| COC(=O)[C@@H](NC(=O)[C@H](CC(C)C)NC(=O)N(Cc1ccccc1)C[C@@H](O)[C@H](Cc1ccccc1)NC(=O)OC(C)(C)C)C(C)C | 3.35 µM (active) |
| C[C@@H]1C[C@@H](O)[C@@]2(CO)C(CO)=CCC[C@@H]2[C@@]12C[C@@H](c1ccoc1)OC2=O | inactive |
| CCCCCCCCCCC(O)C1C=CC2C(=O)N(c3ccccc3)C(=O)C2N1Nc1ccc([N+](=O)[O-])cc1 (configuration not stated) | 11.6 µM (active) |
| C[C@@]12C[C@]3(O)O[C@H](O1)[C@]1(COC(=O)c4ccccc4)[C@H]3C[C@@]12O[C@@H]1O[C@H](COC(=O)c2ccccc2)[C@@H](O)[C@H](O)[C@H]1O | inactive |
| CC(=O)OC1CC2C3(C)CCC(OC(=O)CC(=O)O)C(C)(C)C3CCC2(C)C2(C)CCC(C3(C)CCC(=O)O3)C12 (configuration not stated) | 6.32 µM (active) |
| C=C1CCC2C(C(C)(C)O)CCC2(C)CC(O)C(=C)CCC1O (configuration not stated) | 11.4 µM (active) |
| [2H]C([2H])(Nc1nc(-c2ccccc2C([2H])(C([2H])([2H])[2H])C([2H])([2H])[2H])ncc1C)c1ccc(-n2ccnn2)cc1 | 11.8 µM (active) |
| COc1cc(SC)ccc1C(=O)N1CCC(Cc2ccccc2)CC1 | 16.6 µM (active) and 20.6 µM (active) |
| CC1(C)CC[C@]23CO[C@@]4(CCC5[C@@]6(C)CC[C@H](O[C@@H]7OC[C@H](O[C@@H]8O[C@H](CO)[C@@H](O)[C@H](O)[C@H]8O)[C@H](O)[C@H]7O[C@@H]7O[C@H](CO)[C@@H](O[C@@H]8O[C@H](CO)[C@@H](O)[C@H](O)[C@H]8O)[C@H](O)[C@H]7O)[C@@](C)(CO)C6CC[C@@]5(C)[C@]4(C)C[C@H]2OC2OCC(O)C(O)C2O)C3C1 (some centres not stated) | 3.09 µM (active) |
| C=CCCN1CCC2(CC1)CN(C(=O)c1c(F)cccc1F)c1ccc(Cl)cc12 | 10.3 µM (active) |
